Where “and” joins values, the source holds several entries; their conditions need not be identical. Identical values can stand only once. More than one record can exist for a structure, and the calls need not agree. Calls of active or inactive are those of the source. How the source made its calls: active means hit-call score of the fitted dose curve at least 0.9, where 1 is the maximum; inactive means score below 0.9.
test: ATG_SREBP_CIS: Attagene CIS-FACTORIAL HepG2 Assay for human Sterol Regulatory Element Binding (SREBP) (AID 2282962); details: HepG2 Attagene cis-factorial SREBP reporter, mRNA; actives raise or lower the signal
Description: ATG_CIS is a cell-based, multiplexed-readout assay that uses HepG2, a human liver cell line, with measurements taken at 24 hours after chemical dosing in a 24-well plate.ATG_SREBP_CIS is one of 52 assay component(s) measured or calculated from the ATG_CIS assay. It is designed to make measurements of mRNA induction, a form of inducible reporter, as detected with fluorescence intensity signals by Reverse transcription polymerase chain reaction (RT-PCR) and Capillary electrophoresis technology.Data from the assay component ATG_SREBP_CIS was analyzed into 1 assay endpoint. This assay endpoint, ATG_SREBP_CIS, was analyzed with bidirectional fitting relative to DMSO as the negative control and baseline of activity. Using a type of inducible reporter, measures of mRNA for gain or loss-of-signal activity can be used to understand the reporter gene at the transcription factor-level as they relate to the gene SREBF1. Furthermore, this assay endpoint can be referred to as a primary readout, because this assay has produced multiple assay endpoints where this one serves a reporter gene function. To generalize the intended target to other relatable targets, this assay endpoint is annotated to the dna binding intended target family, where the subfamily is basic helix-loop-helix leucine zipper.
Human liver HepG2 cells are transiently transfected with multiple reporter transcription units (MRTUs) in 6-well plates using FuGene 6 reagent (Roche; 3 ml FuGene/1 mg DNA). The MRTU constructs are regulated by a cis-regulating element (promoter). […] A major difference between the CIS and TRANS system is that in CIS activities of endogenous TFs are measured, whereas the TRANS assay evaluates changes in activities of exogenous, chimeric NR-Gal4 proteins. […] At the end of 24 hour incubation, total RNA was isolated using TriZol reagent (Invitrogen). The isolated RNA is then reverse-transcribed using oligo(dT) primer and Mo-MLV reverse transcriptase (Invitrogen) with DNAse I (Ambion) treatment for 30 min. The one-tenth of the produced cDNA was amplified by PCR using Taq DNA polymerase (Invitrogen) and two reporter sequence-specific primers. The PCR products were fluorescently labeled by primer extension with 6-arboxyfluorescein (6-FAM) 5'-labeled reporter sequence-specific primer (2 min at 95 C, 20 s at 68 C and 10 min at 72 C) and these products were digested with 5U of HpaI (New England Biolabs) for 2h at 37 C. The fragments were purified using Qiaquick PCR columns (Qiagen), analyzed on an ABI 3130xL genetic analyzer (Applied Biosystems) with peak positions identified by using a set of X-rhodamine (ROX)-labeled MapMarker1000 molecular weight standards (BioVentures). The raw capillary electrophoresis data was processed using Attagraph software (Attagene).

| SMILES | outcome | AC50 |
| --- | --- | --- |
| OCC(CO)(CBr)CBr | inactive |  |
| CCCCN(C)C | inactive |  |
| O=C(CC(=O)C(F)(F)C(F)(F)C(F)(F)F)c1cccs1 |  | 16.2 µM (active) and 80.3 µM (active) |
| CCc1cccc(CC)c1N(COC)C(=O)CS(=O)(=O)O | inactive |  |
| NC(=NCCCCCCN=C(N)/N=C(\N)Nc1ccc(Cl)cc1)/N=C(\N)Nc1ccc(Cl)cc1 | inactive | 23.3 µM (active) |
| O=CC(F)(F)C(F)(F)C(F)(F)F | inactive |  |
| CC[N+](CC)(CC)Cc1ccccc1 | inactive |  |
| C=CC(C)(CCC=C(C)C)OC(C)=O (stereo not given) | inactive |  |
| CCCCCCCC(OC)OC | inactive |  |
| FC(F)(F)C1(F)C(F)(F)C(F)(F)C(F)(F)C1(F)F | inactive |  |
| FC1(F)C=CC(F)(F)C1(F)F | inactive |  |
| CC(C)(C)C1CCCCC1O (stereo not given) | inactive |  |
| CCCCc1oc2ccccc2c1C(=O)c1cc(I)c(OCCN(CC)CC)c(I)c1 |  | 19.7 µM (active) |
| COc1cc(OC)nc(NC(=O)NS(=O)(=O)Nc2ccccc2C(=O)N(C)C)n1 | inactive |  |
| Cc1cccc2c1ccc1ccccc12 | inactive |  |
| Cc1[nH]nc2c1N=C(c1ccccc1Cl)c1cc([N+](=O)[O-])ccc1N2 | inactive |  |
| CC(O)COc1ccccc1 (stereo not given) | inactive |  |
| CCc1ccccc1O | inactive |  |
| O=C(O)C(=O)O | inactive |  |

| SMILES | outcome | AC50 |
| --- | --- | --- |
| OCC1CCC(CO)CC1 (stereo not given) | inactive |  |
| O=C(Nc1ccc(Cl)c(Cl)c1)c1cc(Cl)cc(Cl)c1O | inactive |  |
| C=CC(=C)CC/C=C(\C)CCC=C(C)C | inactive |  |
| CN(C)c1ccc(C(=C2C=CC(=[N+](C)C)C=C2)c2ccccc2)cc1 | inactive | 9.9 µM (active) |
| Brc1ccc(Oc2ccc(Br)cc2Br)cc1 | inactive |  |
| CCC(C)c1nccnc1OC (stereo not given) | inactive |  |
| O=C(F)C(F)(F)C(F)(F)C(F)(F)C(F)F | inactive |  |
| COCC1CCC(CO)CC1 (stereo not given) | inactive |  |
| COc1ccc(C#N)cc1 | inactive |  |
| COCN(COC)c1nc(N(COC)COC)nc(N(COC)COC)n1 | inactive |  |
| Nc1ccn([C@@H]2O[C@H](CO)[C@@H](O)C2O)c(=O)n1 (stereo not given in full) | inactive |  |
| Oc1ccc(Cc2ccccc2O)cc1 | inactive |  |
| O=S(=O)(c1ccc(OCc2ccccc2)cc1)c1ccccc1O |  | 22.7 µM (active) |
| O=P(O)(O)CCC(F)(F)C(F)(F)C(F)(F)C(F)(F)C(F)(F)C(F)(F)C(F)(F)C(F)(F)F | inactive |  |
| CC(C)CCOCCC(C)C | inactive |  |
| O=C(NO)c1ccccc1 | inactive |  |
| CCCCCc1ccc(O)cc1 | inactive |  |
| CCC1CO1 (stereo not given) | inactive |  |
| CCCCCCC(C)(C)C(=O)O | inactive |  |

Source: PubChem BioAssay (EPA / NIEHS)
